# Screening results (PubChem BioAssay)
# VHR inh abs: blocks human VHR1 dual specificity phosphatase; recombinant VHR phosphatase, pNPP absorbance; actives 0.52% (n = 290,000); inhibition, % at 13.3 µM; in the data active = inhibition above about 50%
# Target sequence (P51452 whole entry, looked up): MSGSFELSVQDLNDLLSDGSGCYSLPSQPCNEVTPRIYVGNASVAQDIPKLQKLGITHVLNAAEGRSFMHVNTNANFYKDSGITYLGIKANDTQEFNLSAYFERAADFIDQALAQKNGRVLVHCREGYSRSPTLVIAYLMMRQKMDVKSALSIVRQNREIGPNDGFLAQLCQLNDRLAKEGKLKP
# Anthrax LF prot: anthrax lethal factor protease inhibition; P15917; multiplex microsphere protease cleavage assay, LF; inhibition, % at 10 µM; actives 0.12% (n = 360,000); also: plate controls were buffer without enzyme for full effect and enzyme alone for no effect
# BoNT-F LC inh: blocks Botulinum neurotoxin F light chain protease | AID 588497 | actives 0.22% (n = 360,000) | inhibition, % at 10 µM | Multiplex microsphere protease cleavage assay, flow cytometry; in the data active = inhibition above about 35%, passing the limit was not always enough; inconclusive = no clear call, values can overlap the other calls; also: plate controls were buffer without enzyme for full effect and enzyme alone for no effect
# BoNT-A LC inh2: BoNT A light chain protease inhibition. multiplex microsphere protease substrate cleavage, flow cytometry. inhibition, % at 10 µM. actives 0.17% (n = 360,000); also: plate controls were buffer without enzyme for full effect and enzyme alone for no effect
# Bead autofluor: compound fluorescence in toxin protease inhibitor counterscreen. compound autofluorescence counterscreen, microsphere flow cytometry; stronger effect = higher value. fluorescence intensity (test concentration not listed). AID 624483. actives 3.1% (n = 360,000); in the data active = fluorescence intensity above about 16000; inconclusive = no clear call, values can overlap the other calls
# MazEF act: activators of E. coli MazEF toxin-antitoxin RNase; activation, % at 20 µM; AID 504720; P0AE70; actives 0.32% (n = 350,000); FAM/BHQ RNA-DNA oligo cleavage fluorescence, 5 h; in the data active = activation above about 50%
# Target sequence (P0AE70 whole entry, looked up): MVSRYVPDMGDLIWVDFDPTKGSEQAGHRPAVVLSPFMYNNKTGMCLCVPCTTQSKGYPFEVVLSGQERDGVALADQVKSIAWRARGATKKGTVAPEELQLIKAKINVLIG
# Numbers without * were called inactive; ? = inconclusive; . = no result given. In the library only some 4% were active in any assay of this set; here they are far more common. Rule as the data show it, unless noted: active = inhibition above about 30%; inconclusive = no clear call, values can overlap the other calls; inactive = below that.
SMILES,VHR inh abs,Anthrax LF prot,BoNT-F LC inh,BoNT-A LC inh2,Bead autofluor,MazEF act
Cc1c(C(=O)Nc2ccccc2-c2ccccc2)cccc1[N+](=O)[O-],20,-10,3,4,20236*,-4
c1ccn(-c2ncnc3sc4c(c23)CCCC4)c1,15,-2,-6,0,4521,11
COc1ccc(NS(=O)(=O)c2ccc(NC(C)=O)cc2)c(OC)c1,-3,-4,-17,0,3994,7
COc1ccc(C(=O)n2nc(-c3ccco3)nc2SC)cc1OC,-5,-2,11,1,4447,109*
O=C(NC1CCCc2ccccc21)C1CCN(S(=O)(=O)N2CCCCCC2)CC1 (centres undefined),-4,3,6,3,21253*,-9
CCN(CC)CC(=O)Nc1sc(C)cc1C(=O)c1ccc(C)cc1,6,-5,?,-2,4200,10
CC1CN(C(=O)CCC(=O)NCCCN2C(C)CCCC2C)c2ccccc2O1 (centres undefined),53*,-2,-4,-1,5142,13
O=C(C(Cl)Cl)N1c2ccccc2OCC1c1ccccc1 (centres undefined),7,-1,-3,?,22852*,-5
O=C(Nc1ccc2c(c1)OCO2)N1CCN(c2ccccc2Cl)CC1,8,-5,4,0,11444,7
Cc1ccc(-n2[nH]c(C)c(/C=N/Nc3ccc([N+](=O)[O-])cc3[N+](=O)[O-])c2=O)cc1C,50*,-1,-10,-1,1837,-2
O=C(Nc1nccs1)c1ccc(NC(=O)C2CC=CCC2C(=O)O)cc1 (centres undefined),53*,-2,5,-1,3520,1
CC(=O)N(CC(=O)Nc1nn(-c2ccccc2)nc1C(N)=O)Cc1ccccc1,24,-3,-4,-1,5757,8
O=C(Nc1ccc(Br)cc1)c1ccc(F)c(S(=O)(=O)N2CCN(c3ccccn3)CC2)c1,12,-5,3,0,4020,7
Cc1nc(NC(=O)/C=C/c2ccccc2)sc1C(=O)Nc1ccc(Cl)cc1,31,-4,-2,-1,23690*,16
O=C(NCCCN1CCOCC1)c1ccc(CS(=O)(=O)c2cccc(C(F)(F)F)c2)o1,13,-2,-4,-2,22992*,0
Cc1cccc(OC(C)c2ccnc3nc(/N=C/N(C)C)nn23)c1 (centres undefined),10,0,-4,-3,21315*,-5
COc1ccc(N2C(=O)CSC23CCCCC3)cc1,13,-8,0,-1,21829*,-3
O=S(=O)(c1ccc(F)c(Cl)c1)N1CCCC1,-8,-5,-18,-2,7709,3
CCOC(=O)C1=C(Cc2ccc(Cl)cc2)C(=O)c2ccccc2C1=O,-12,-9,-10,3,23250*,-18
CCCN1C(=O)/C(=C/c2c(NCCCOCC)nc3c(C)cccn3c2=O)SC1=S,4,-1,-8,1,3642,295*
COc1cc(NC(=O)c2ccco2)c(OC)cc1NC(=O)CCC(=O)Nc1cc(C)ccc1C,15,-1,1,0,20046*,-2
Cc1ccc(C(C)CCN2CCC(n3nccc3NC(=O)c3ccccc3)CC2)o1 (centres undefined),53*,-6,-14,-4,6228,10
CCn1c2ccccc2c2cc(NC(=O)c3coc(=O)c(Br)c3)ccc21,13,.,.,.,.,.
CCOC(=O)CN(C(=O)Cn1nnc(-c2ccc(C)cc2)n1)C(CC)C(=O)NC1CCCC1 (centres undefined),3,-6,0,0,22718*,-3
O=C1C(=O)N(c2ccccc2)C(c2ccccc2[N+](=O)[O-])/C1=C(\O)c1ccccc1 (centres undefined),18,-5,0,0,4221,0
SMILES,VHR inh abs,Anthrax LF prot,BoNT-F LC inh,BoNT-A LC inh2,Bead autofluor,MazEF act
CN1CCc2c(sc(NC(=O)Cc3ccccc3)c2C#N)C1,25,-12,-25,-2,4769,3
CC(=O)Nc1cccc(-c2nnc(SCC(=O)n3c4c(c5ccccc53)CCCC4)n2C)c1,21,-2,-10,-2,10542,-3
O=C(Nc1cccc(F)c1)c1ccc(Br)o1,4,-8,-14,0,3936,0
C[C@H]1CN([C@@H](C)CO)C(=O)c2cc(NC(=O)C3CCCCC3)ccc2O[C@H]1CN(C)S(=O)(=O)c1ccccc1,.,-12,-9,0,3813,6
Cc1ccc2[nH]c(=O)c(CN(CC3CCCO3)S(=O)(=O)c3c(C)ccc4nsnc34)cc2c1 (centres undefined),34,-6,4,?,19816*,2
CCC(=O)N1CCN(c2ccc(NC(=O)c3ccc4c(c3)OCO4)cc2)CC1,3,0,2,0,4365,7
Cc1ccc(NC(=O)N2CCCC2C(=O)NCC2CCCO2)cc1 (centres undefined),6,3,-1,0,4193,13
COCCNC(=O)CSc1nc(-c2ccc(OC)c(OC)c2)cc(C(F)(F)F)n1,-13,.,.,.,.,4
CCOC(=O)c1oc2ccccc2c1NC(=O)c1cccc(OC)c1,28,-1,-1,1,22777*,4
CCCn1nc(NC(=O)c2cccs2)c2cc3ccccc3nc21,23,0,-2,-1,23719*,6
CC1CC2(C)CC(C)C1(COC(=O)Nc1ccccc1)CO2 (centres undefined),14,3,-4,0,4496,1
Cc1cc(C)nc(N2CCC(C(=O)N3CCN(c4cc(Cl)ccc4C)CC3)CC2)n1,46,-5,-22,0,11519,-3
O=C(CSc1nc2ccccc2c(=O)n1NC(=O)Cc1ccccc1)NCCc1ccccc1,26,-2,3,3,21231*,-1
COc1cc(OC)cc(C(=O)Nc2cccc(C(C)=O)c2)c1,-16,-3,-1,1,22501*,11
O=C1c2ccsc2SCCN1Cc1ccc(F)cc1,-2,0,4,0,3829,-1
C/C(=C\c1ccccc1)C(=O)n1nnc2ccccc21,20,-7,-9,-6,17498*,-6
COc1cc(-c2nc(CN3CCN(CC(C)C)C(=O)[C@@H]3C)c(C)o2)ccc1F,0,1,-5,1,2869,-4
O=C(CSc1nccc(=O)[nH]1)Nc1ccc(Br)c(Cl)c1,-8,1,20,2,3258,12
C=CCNc1ncnc2c1cnn2-c1ccc(OC)cc1,18,-4,0,0,16362*,-15
Cn1cnc2nc3n(c2c1=O)CCC3,-24,-2,2,0,16811*,5
CCCn1c(=S)[nH]c2cc(OC)c(OC)cc2c1=O,1,-1,-2,-1,22976*,7
CCN(CC)C(=O)c1c(-c2ccccc2)oc2ccc(O)cc12,0,18,?,0,3198,-1
CCn1c(SCC(=O)NCc2ccco2)nc2ccccc2c1=O,4,-2,-4,-1,4683,1
COc1ccc(CNC(=O)CNC(=O)CNS(=O)(=O)c2ccc(C)c(C)c2)cc1,20,2,6,0,4014,-4
O=C(CCCC(=O)NCc1ccccc1)NCc1ccccc1,-1,-1,1,0,2508,6
O=C(O)c1cc(N/N=C/c2ccc3c(c2)OCCO3)ccc1Cl,-13,1,38*,2,2521,-8
CCOC(=O)N1CCN(c2nc(C(F)(F)F)nc3c(C)cc(C)cc23)CC1,-13,3,-5,-1,3444,-5
